PubChem BioAssay AID2417 (National Center for Advancing Translational Sciences (NCATS), 2010)
Among all 140,000 compounds or so, about 4,300 (3.1%) were called active. Another 21% or so got no clear call; they are omitted.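 How the source made its calls: active means readout at or below -70, meaning at least 70% loss of cells showing the perinucleolar compartment, a nuclear body marking cancer cells; inconclusive means readout between -30 and a set limit; inactive means the rest.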 The list comes from a sample in which actives are over-represented; it also holds similar structures and randomly drawn compounds.

test: High Content Assay for Compounds that inhibit the Assembly of the Perinucleolar Compartment; settings: PC3M PTB-GFP, PNC prevalence imaging, 16 h; at 10 µM; hits give low values;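 further: plate controls were DMSO wells for no effect and camptothecin positive control wells for full effect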
Outline: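 PC3M cells stably expressing PTB-GFP, 750–1000 cells/well, treated 16 h at 37 °C with compound (23 nl of library stock), in duplicate. After paraformaldehyde fixation and Hoechst stain, imaged at 20x; PNC prevalence scored by image analysis.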

SMILES	activity change (PNC), negative = inhibition
CCOC(=O)c1nc(Nc2ccc(C(=O)OC)cc2)c2ccccc2n1	-9.55% (inactive)
Cc1cc(O)ccc1NC1=CC(=O)CC(C)(C)C1	-15.4% (inactive)
CN(CC(=O)Nc1ccc(N2CCOCC2)cc1)CC(=O)Nc1ccccc1[N+](=O)[O-]	-100% (active)
FC(F)(F)c1cc(-c2ccco2)nc(N2CCOCC2)n1	27.9% (inactive)
CCOC(=O)C1=C(CC)Nc2ccccc2N=C1NC(=O)c1cccc(S(=O)(=O)N2CCCC2)c1	-114% (active)
O=C(COc1ccc(Cl)cc1)N1CCN(S(=O)(=O)c2ccc(Cl)cc2)CC1	-28.2% (inactive)
COc1ccc(OCC(=O)Nc2nnc(-c3ccco3)s2)cc1	-113% (active)
COc1ccc(-c2ccc(Nc3ccc(S(=O)(=O)N4CCCC4)cc3)nn2)cc1OC	7.04% (inactive)
C=CCNC(=O)c1ccccc1NC(=O)c1ccc(Cl)c(S(=O)(=O)Nc2cccc(C)c2C)c1	-8.83% (inactive)
O=C(CN1CCN(c2ncc(C(F)(F)F)cc2Cl)CC1)Nc1ccc2c(c1)OCO2	-86.4% (active)
Cc1scc(C(=O)NNC(=S)NCC(C)C)c1C	-6.46% (inactive)
Cc1ccc(NC(=O)CN2CCC3(O)CCCCC3C2c2ccc3c(c2)OCO3)c(C)c1 (centres undefined)	-90% (active)
COc1ccc(NC(=O)c2ccc(OC)cc2)cc1	29.1% (inactive)
CCn1nc(C)c(/C=N/NC(=O)Cc2ccc(Cl)cc2)c1C	49.9% (inactive)
Cc1ccccc1OCC(=O)Nc1nc(C)c(C(=O)N(C)C)s1	-15.1% (inactive)
COC(=O)C1=C(C)N(C)C(C)=C(C(=O)OC)C1c1cccc(Br)c1	20% (inactive)
O=C(c1cc(Cl)cc(Cl)c1)N1CCC(=O)N(C(COCc2ccccc2)Cc2ccccc2)CC1 (centres undefined)	27.5% (inactive)
CC(C)CC(CO)N1CCN(C(=O)c2ccc(Cl)cc2Cl)CCC1=O (centres undefined)	-91.5% (active)
COc1ccc(/C(N)=N/OC(=O)CCCc2ccccc2)cc1	-16.1% (inactive)
CCCCCOc1ccc(CSC2=NCCN2)cc1[N+](=O)[O-]	-84.7% (active)

SMILES	activity change (PNC), negative = inhibition
CC(=O)Nc1cccc(Oc2cc(C#N)c(C#N)cc2N2CCOCC2)c1	-107% (active)
CC1=C(C(=O)Nc2cc(C)ccn2)C(c2cnn(C)c2)C2=C(CC(c3ccccc3)CC2=O)N1 (centres undefined)	20.8% (inactive)
CC1Cc2ccccc2N1C(=O)CSc1nc2ccccc2o1 (centres undefined)	31.3% (inactive)
O=C(Nc1cccc(Cl)c1)Nc1ccccc1NS(=O)(=O)c1cccs1	-1.43% (inactive)
COc1ccc(-n2nnnc2-c2nc3ccccc3s2)cc1	-8.45% (inactive)
CC(=O)Nc1ccc(OC(=O)COc2ccc(Br)cc2)cc1	36.4% (inactive)
CCOC(=O)COc1ccc([N+](=O)[O-])cc1	14.3% (inactive)
O=C(NCCCO)/C(=C\C=C\c1ccccc1)NC(=O)c1ccccc1Cl	26.4% (inactive)
Brc1ccc(C2CC(c3ccccc3)=Nc3ccccc3N2)cc1 (centres undefined)	-29.2% (inactive)
CCOC(=O)c1c(C)n(C)c2ccc(OC)c(NS(=O)(=O)CC)c12	-8.82% (inactive)
Cc1ccc(NC(=O)CC2C(=O)N(Cc3ccccc3)C(=S)N2NC(=O)c2cccc(F)c2)c(C)c1 (centres undefined)	-107% (active)
Cc1cc(Nc2ccccc2)n(CCC#N)n1	-16.1% (inactive)
COc1ccccc1NC(=O)c1ccc2nc(N3C(=O)CCC3=O)sc2c1	133% (inactive)
O=[N+]([O-])c1ccccc1SNc1ccccn1	-0.121% (inactive)
CCOc1ccc(NC(=O)c2ccc(CSc3nnnn3C)cc2)cc1	-8.75% (inactive)
C=CCn1c(SCc2c(C)noc2C)nc2sc3c(c2c1=O)CCC(C)C3 (centres undefined)	-26.1% (inactive)
Cc1ccc2c(Cl)c(C(=O)NCCCn3ccnc3)sc2c1	-3.58% (inactive)
COc1ccc(NC(=O)c2sccc2SCC#N)cc1	-88.1% (active)
NC1=NC(=O)C(Cc2cccc(Cl)c2Cl)S1 (centres undefined)	-13.4% (inactive)
CCOc1ccc(NC(=S)N2CCC(N(C)CC3CCCO3)CC2)cc1 (centres undefined)	0.566% (inactive)

SMILES	activity change (PNC), negative = inhibition
CCS(=O)(=O)Nc1cccc(-c2cc(-c3ccccc3)c3cc(C)ccc3n2)c1	81.5% (inactive)
CCCOC(=O)c1[nH]c2c(c1C)C(=O)CC(c1cccs1)C2 (centres undefined)	-85.9% (active)
CN(C)S(=O)(=O)c1ccc(N2CCCC2=O)c([N+](=O)[O-])c1	43.2% (inactive)
CCCC(=O)Nc1ccc(C(=O)N/N=C/c2ccc[nH]2)cc1	-29.4% (inactive)
CCOC(=O)c1c(-c2ccc(C)cc2C)csc1NC(=O)CSc1nnnn1C	-85.2% (active)
COCCNC(=O)COc1ccc(C)c(C)c1	-16.6% (inactive)
O=C(Cc1cccs1)Nc1cccc(-c2nc3ccccc3[nH]2)c1	3.35% (inactive)
CC1(C)Cc2cccc(OCC(=O)N3CCN(c4ccc([N+](=O)[O-])cc4)CC3)c2O1	7.92% (inactive)
COc1ccc(CCC(=O)OCC(=O)Nc2ccc(C)c(S(=O)(=O)N(C)C)c2)cc1	34.8% (inactive)
Cc1cccc(NC(=O)/C=C/c2ccc3c(c2)OCO3)n1	46% (inactive)
CCc1nnc(NC(=O)/C=C/c2ccc(C)o2)s1	43.5% (inactive)
O=C(/C=C/c1cccs1)NCc1cccnc1	-0.603% (inactive)
CCOC(=O)c1c(C)[nH]c(=S)c(C#N)c1-c1ccccc1	32.4% (inactive)
CCOC(=O)N1CCN(C(=O)COc2ccc(Br)cc2)CC1	-29.5% (inactive)
Cc1nnnn1/C(=C\c1ccccc1)C(=O)OCC(=O)N1CC2(C)CC1CC(C)(C)C2 (centres undefined)	23.1% (inactive)
CC(=O)NC1=NN(C(C)=O)C(C)(CCS(=O)(=O)c2ccc(Cl)c(Cl)c2)S1 (centres undefined)	72.1% (inactive)
CC(C)CNC(=O)c1cc(-c2ccc(Br)cc2)on1	-2.59% (inactive)
CCOC(=O)C1C(=O)C=C(c2ccc(OC)cc2)CC1c1ccco1 (centres undefined)	27.1% (inactive)
O=CN1CCN(C2CC(=O)N(c3ccc4c(c3)OCO4)C2=O)CC1 (centres undefined)	-6.31% (inactive)
